Compound activity (PubChem BioAssay)
ID4 binder: binders of human ID4 protein, primary screen, biochemical, small molecule microarray, single point. Flag-ID4 binding, fluorescence F/B. calls only. 31,000 tested, 1.2% active; call rule not given here;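 also: a binder raises fluorescence above local background on the spot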
Target sequence (P47928 whole entry, looked up): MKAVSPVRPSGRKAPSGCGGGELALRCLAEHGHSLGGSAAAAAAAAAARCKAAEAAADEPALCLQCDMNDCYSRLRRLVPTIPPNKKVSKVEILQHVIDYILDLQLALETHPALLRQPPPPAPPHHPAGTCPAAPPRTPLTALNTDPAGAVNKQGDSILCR
STK33 inh: STK33 kinase inhibitors, primary screen, biochemical, luminescence, ADP-Glo, MBP substrate | Serine/threonine-protein kinase 33 (Homo sapiens), Q9BYT3 | inhibition, % at 12.5 µM | 27,000 tested, 0.44% active; in the data active = inhibition above about 20%
Numbers stand for hits; n = inactive; x = no result given; + = active, no number. The sample as a whole holds a higher share of hits than the screen did.

SMILES | ID4 binder | STK33 inh
Cc1cc(NC(=O)CN(c2ccc(Cl)c(C(F)(F)F)c2)S(C)(=O)=O)ccc1Br | n | n
C[C@H](CO)N1C[C@H](C)[C@H](CN(C)C(=O)NC2CCCCC2)Oc2ncc(-c3ccc(F)cc3)cc2C1=O | x | n
C[C@@H]1CN([C@H](C)CO)C(=O)c2cc(C3=CCCCC3)cnc2O[C@H]1CN(C)C(=O)Cc1ccccc1 | n | x
O=C(O)c1ccc2c(c1)C1C3CCC(C3)C1C(c1ccccc1)N2 (centres undefined) | n | x
COc1cc([N+](=O)[O-])ccc1NC(=O)Nc1nn(Cc2ccc(Cl)c(Cl)c2)cc1Cl | n | n
O=C(CSc1nnc(-c2ccccc2)n1-c1ccccc1)Nc1ccccc1C(F)(F)F | n | n
COC(=O)[C@@H]1OC(=O)C2OC23[C@@]1(C)CCC1[C@]2(C)C(C[C@@H](O)[C@]13C)C(C)(C)[C@H](OC(C)=O)C[C@@H]2OC(C)=O (some centres undefined) | n | n
N#CCCN(CCC#N)C(=O)c1cc(-c2ccccc2)nc2ccccc12 | + | n
C[C@H]1CN([C@@H](C)CO)C(=O)CCCn2cc(nn2)CO[C@@H]1CN(C)CC1CCCCC1 | + | n
O=S(=O)(N[C@@H]1CCCN(Cc2cccc(OCCO)c2)C1)c1cccc(F)c1 | + | n
C[C@@H]1CN([C@@H](C)CO)C(=O)c2cc(-c3cccnc3)cnc2O[C@H]1CN(C)C | + | x
O=C(CSc1nnnn1-c1ccccc1)Nc1cccc(C(=O)O)c1 | n | n
O=S(=O)(N[C@@H]1CCCN(Cc2ccc(OCCO)cc2)C1)c1cccc(F)c1 | + | n
O=C(COc1ccccc1[N+](=O)[O-])Nc1cc(-c2nc3ccccc3s2)c(Cl)cc1Cl | n | n
O=C(CSc1nc2ccccc2c(=O)[nH]1)Nc1ccc(F)cc1F | n | n
Cn1c(=O)c2c(nc(N3CCOCC3)n2CCCN)n(C)c1=O | + | n
C[C@@H]1CN([C@H](C)CO)C(=O)c2cc(-c3ccncc3)cnc2O[C@@H]1CN(C)C(=O)C1CCOCC1 | + | x
Cc1cc(CNC(=O)c2cc(-c3ccccc3)nc3ccccc23)nn1C | n | n
Cc1ccc(S(=O)(=O)NC2CCN(Cc3ccc(OCCO)cc3)CC2)cc1 | + | n
C[C@H](CO)N1C[C@H](C)[C@H](CN(C)Cc2ccncc2)Oc2ncc(-c3ccccc3)cc2C1=O | n | n
C=CCNC(=O)[C@@H]1[C@H]2C(=O)O[C@H](c3ccccc3)[C@H](c3ccccc3)N2[C@H](c2ccccc2OCCO)[C@@]12C(=O)Nc1ccc(C#CCCO)cc12 | x | n
CCC(C)[C@H]1C(=O)O[C@H](C(C)C)C(=O)N(C)[C@@H](C(C)C)C(=O)O[C@H](C(C)C)C(=O)N(C)[C@@H](C(C)C)C(=O)O[C@H](CC(C)C)C(=O)N1C (some centres undefined) | x | n
O=S(=O)(N[C@@H]1CCCN(Cc2cccc(OCCO)c2)C1)c1ccc(-c2ccccc2)cc1 | n | n
O=S(=O)(NC[C@@H]1CCCN(Cc2ccc(OCCO)cc2)C1)c1cccc2cccnc12 | x | n
C[C@@H]1CN([C@@H](C)CO)C(=O)c2cc(-c3ccncc3)cnc2O[C@H]1CN(C)Cc1ccc(Oc2ccccc2)cc1 | + | x
SMILES | ID4 binder | STK33 inh
Cc1nnc(SCC(=O)Nc2ccc(Oc3ccccc3)cc2)s1 | n | n
O=C(/C=C/c1ccc(O)cc1)OC[C@H]1O[C@@H](Oc2cc(O)c3c(c2)OC(c2ccc(O)cc2)CC3=O)[C@H](O)[C@@H](OC(=O)/C=C/c2ccc(O)cc2)[C@@H]1O (some centres undefined) | n | n
C[C@@H]1CN([C@@H](C)CO)C(=O)CCCn2cc(nn2)CO[C@@H]1CN(C)CC1CCCCC1 | n | n
CN(C1CCCCC1)S(=O)(=O)c1cc(Br)cc2c1N(C(=O)C1CC1)CC2 | n | x
O=C1C=CC(O)(/C=C/C(=O)OC[C@H]2O[C@@H](Oc3ccc(O)cc3)[C@H](O)[C@@H](OC(=O)/C=C/C3(O)C=CC(=O)C=C3)[C@@H]2O)C=C1 | n | 52
O=S(=O)(N[C@@H]1CCCN(Cc2ccc(OCCO)cc2)C1)c1ccc2ccccc2c1 | n | x
Cc1ccc(NC(=O)CSc2nnnn2-c2cccc(C(=O)O)c2)cc1C | + | n
C[C@@H]1CN([C@H](C)CO)C(=O)c2cc(-c3ccncc3)cnc2O[C@H]1CN(C)C(=O)NC1CCCC1 | + | x
CCO[C@@H]1OC(C(=O)N2CCN(Cc3ccccc3)CC2)=C[C@H](C(C)(C)C)[C@H]1CCCO | n | x
C[C@@H]1CN([C@H](C)CO)C(=O)c2cc(-c3cccc(F)c3)cnc2O[C@@H]1CN(C)C(=O)C1CCOCC1 | n | x
Cc1cccc(NC(=O)C(C)NS(=O)(=O)c2ccccc2)c1 (centres undefined) | n | n
COc1ccc(S(=O)(=O)NC2CCN(Cc3ccc(OCCO)cc3)CC2)cc1 | n | x
C[C@@H]1CN([C@H](C)CO)C(=O)c2cc(C3=CCCC3)cnc2O[C@H]1CN(C)C(=O)Cc1ccncc1 | + | x
CCCCn1c(SCC(N)=O)nc2c1c(=O)n(C)c(=O)n2C | n | n
